From PubChem BioAssay (NCI)
The panel holds about 83,000 compounds, 20% with a hit somewhere; the sample as a whole holds those more often.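 Percent growth is the endpoint: 0 to 100 indicates growth inhibition (40 means 60% inhibition), 0 means no net growth, and negative values indicate cell death.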 Values without a mark were called inactive. The source made the active and inactive calls. How the source made its calls: active means growth percent below 10; inactive means the rest.

system: NCI-H460 lung; assay: NCI-60 one-dose screen, 48 h (100 = growth as untreated, 0 = no growth, -100 = all killed); settings: 10 µM unless noted

First: O=C(O)COc1ccc([N+](=O)[O-])cc1Cl
Second: CC(=O)Nc1ccc(S(=O)(=O)Cl)cc1
The growth of the first is higher: 108% for the first, 102% for the second.

Compared with `C=C[C@]1(C)C=C2C(=O)[C@@]3(O)OC[C@@]4(CCCC(C)(C)C43O)C2(O)C(O)C1` (stereo not given in full), `C[C@]12CC[C@H]3[C@@H](CC[C@H]4C[C@@H](O)CC[C@@]43C)[C@@H]1CC(=O)C2` is higher in growth: 82.5% for the first, 103% for the second.

First: COC(=O)C(C(=O)OC)C(Br)C(Br)C(Br)c1ccccc1 (stereo not given)
Second: CC(Br)c1nc2ccccc2cc1C(N)=O (stereo not given)
The growth of the first is higher: 108% for the first, 102% for the second.

First: C=CCNCCC#N
Second: CC(=O)CC(=O)OC/C=C(/C)CCC=C(C)C
The growth of the first is higher: 111% for the first, 109% for the second.

Going from `O=C1C=C(OCC=C(C(F)(F)F)C(F)(F)F)c2ccccc2C1=O` to `COC(=O)c1cc(=O)nc(N/N=C/c2ccccc2O)s1`, the growth rises from 59% to 94.5%.

First: NC(CSC(c1ccccc1)(c1ccccc1)c1ccccc1)C(=O)NCC(=O)O (stereo not given)
Second: O=C(c1ccccc1)c1ccccc1-c1ccccc1
The growth of the first is higher: 95.2% for the first, 15.1% for the second.

Compared with `COc1cc(-c2nc(/C=C3/C(=O)Nc4ccccc43)c3ccccn23)cc(OC)c1OC`, `COc1ccc(/C=C2\CCCC3=C2N=C2SC=NN2C3c2ccc(OC)c(OC)c2)cc1OC` (stereo not given) is lower in growth: 66.4% for the first, 44% for the second.

First: CCCCCCCCCCCCCCCCNC(=O)Nc1ccc(C)c(NC(=O)NCCCCCCCCCCCCCCCC)c1
Second: CCCCCCCCCCCCCCCCCCOP(=O)(O)O
The growth of the first is higher: 103% for the first, 101% for the second.

Going from `CN1NC(c2ccccc2)NN(C)C1=O` to `Cn1c2ccccc2c2ccccc21`, the growth rises from 109% to 110%.

Going from `COc1cc2c(c3c1c(=O)c1cccc(F)c1n3C)C=CC(C)(C)O2` to `COc1cc([C@@H]2c3cc4c(cc3[C@H](O)[C@H]3COC[C@@H]23)OCO4)cc(OC)c1OC`, the growth falls from 102% to 94.4%.

Going from `O=C(/C=C/c1ccc(Cl)cc1)c1ccc(Cl)cc1` to `O=Nc1ccc(O)c2ccccc12`, the growth falls from 104% to 96.7%.

Going from `CC(=O)O.[In]` to `C=C(C)C(C(=O)OCC)(C(=O)OCC)C(C)C`, the growth falls from 111% to 106%.

First: CC(CCN1CCN(CCC(C)CC(C)(C)C)C1CC(C)CC(C)(C)C)CC(C)(C)C (stereo not given)
Second: CN(C)CCOC(=O)C(C)(C)C
The growth of the first is lower: 101% for the first, 103% for the second.

Compared with `COC(=O)c1c[n+]([O-])ccc1OC`, `CNc1ccc(Nc2ccc(S(=O)(=O)O)cc2)c2c1C(=O)c1ccccc1C2=O` is higher in growth: 107% for the first, 108% for the second.

First: CCCCCCC(C(=O)OCC)(C(=O)OCC)C1CCCCCC1
Second: CCC(C)CC(N)O (stereo not given)
The growth of the first is lower: 106% for the first, 108% for the second.

For `N#CCc1ncc(-c2ccc(C(F)(F)F)cc2)c(NC2CCCCCC2)n1`, the growth was 8.28% [100 µM] (active).
`COc1cc2cn3c4ccc(O)cc4[nH]c(=O)c3c2cc1OC` was tested, and the growth was -55.7% (active).
In the case of `NCCCOc1cc2ccccc2cc1C(=O)Nc1ccc(Cl)cc1OC(=O)c1cc2ccccc2cc1OCCCN`, the growth is reported as -89.7% (active).
`COC(=O)[C@H](Cc1cn(C)cn1)NC(=O)[C@H](CC(=O)OCc1ccccc1)NC(=O)Nc1cc(C(F)(F)F)cc(C(F)(F)F)c1` was tested, and the growth was -62.8% [100 µM] (active).
With `CCn1cnc(C[C@H](NC(=O)[C@@H](NC(=O)Nc2cc(C(F)(F)F)cc(C(F)(F)F)c2)C(C)C)C(=O)OC)c1` the growth was -43.2% [100 µM] (active).
For `CC#Cc1nc(Nc2cc(C)[nH]n2)c2ccccc2n1`, the growth was 3.75% [100 µM] (active).
For `COC(=O)[C@H](Cc1cn(C)cn1)NC(=O)[C@@H](NC(=O)Nc1cc(C(F)(F)F)cc(C(F)(F)F)c1)C(C)(C)C`, the growth was -56.3% [100 µM] (active).
With `NCCCOc1cc(Cl)ccc1NC(=O)c1cc2ccccc2cc1OCCCN` the growth was -91% (active).

Compound `[N-]=[N+]=Nc1ncc(-c2ccc(C(F)(F)F)cc2)c(NC2CCCCCC2)n1` has a growth of 18.4% [100 µM].

With `CSCc1ncc(-c2ccc(C(F)(F)F)cc2)c(NC2CCCCCC2)n1` the growth was 49.8% [25 µM].
